Experimental findings from PubChem BioAssay (NCI) are described below.

“And” between values parts separate entries of the source, which are not always exact repeats. Identical values can stand only once. About 83,000 compounds went through this panel and 20% of them were active in at least one assay; those are over-represented in the sample as a whole.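 Negative percent growth values reflect cell death: -40 means 40% of the cells present at the start died, and -100 means all died.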 Unmarked numbers belong to inactive results. The source made the active and inactive calls. Rule for the calls: active = growth percent below 10; inactive = the rest.

The assay relates to HL-60(TB) leukemia. The assay is described as follows: NCI-60 one-dose screen, 48 h (100 = growth as untreated, 0 = no growth, -100 = all killed). Particulars: 10 µM unless noted.

As to `C=C(C(N)=O)C(N)C(=O)O` (configuration not stated), the growth was 104%. As for `C[C@H]1[C@H](C)CC[C@]2(C(=O)Nc3ccc4ncccc4c3)CC[C@]3(C)C(=CC[C@@H]4[C@@]5(C)CCCNC(C)(C)[C@@H]5CC[C@]43C)[C@H]12`, the growth is -45.2% (active). Then `CCCCCCCCOc1ccc(/C=N/Nc2cc(C)nc3ccc(Cl)cc23)cc1`, with 13.5%; and `Cc1ccc(C2CC(c3ccc(Nc4nc(NCCO)nc(NCCO)n4)cc3)=NN2c2ccc(Cl)cc2)cc1` (configuration not stated), with 80.7%. In the case of `O=C(OCc1ccc2c(Cl)cc(Cl)c(O)c2n1)N1CCN(C(=O)c2cc3cc(F)ccc3[nH]2)CC1`, the growth was -49.4% (active). For the compound `O=C(/C=C\c1ccnc2ccccc12)c1ccc([N+](=O)[O-])cc1`, the growth was 47.1% and 30.4%. Then `CCN(Cc1ccc(CN(CC)C(=O)C(Br)Br)cc1)C(=O)C(Br)Br`, with 13.1%; and `C#CCOc1ccc2ncnc(Nc3cccc(CNC(=O)CCl)c3)c2c1`, with 35.2% [8.25 µM]; and `COc1cc(Nc2nc3ccccc3nc2NS(=O)(=O)c2ccc(NC(=O)c3ccc(C)c(OC)c3)cc2)cc(OC)c1`, with 74.8% and 26.7%.

For `Cc1ccc(C)c(C(O)(c2cc(C)ccc2C)C2(O)CCCCC2)c1`, the growth was 96.5%. Regarding `O=C(O)c1c2c(nc3ccccc13)Cc1ccccc1-2`, the growth was 92.8% and 112%.

Regarding `CC(=O)N1c2ccccc2NC2=C(C(=O)N(Cc3ccccc3)C2(C)C)C1c1ccco1` (configuration not stated), the growth is 9.63% (active).
